Results on 97 compounds are retold here after ChEMBL document CHEMBL3988442, “University of Dundee, Small-Polar-MMV Screening Library” (2021).

Each structure is given as a SMILES string. In all, about 48,000 compounds went through this assay and about 13,000 (27%) showed an effect of 50% or more. The list shows a part of the results.

This test has as its system Wolbachia pipientis. Nature of the test: Anti-Wolbachia Cell-Based Screen. Conditions: 5 µM. The format is functional. Also noted: scale not given: in the data most compounds retested in dose-response had high values.
With `Cc1cc(C)c(C(=O)N2CCC3(CCCN(CC(C)(C)C)C3)C2)[nH]1` (configuration not stated), the “Percent Effect” value is -1%. The result for `CSCC(=O)NC1CCN(C(C)c2ccccc2)CC1` (configuration not stated) reads -9.489%.

Turning to `CN(Cc1ccc2nsnc2c1)CC1(O)CCNC1` (configuration not stated), the “Percent Effect” value is recorded as 4.818%. In the case of `Cc1cc(C(N)=O)ccc1NC(=O)c1nc(N2CCCC2)ncc1Cl`, the “Percent Effect” value is listed as -12.29%. Turning to `CCCn1cc(-c2ccnc(NC3CCc4ccccc4C3)n2)c(C)n1` (configuration not stated), the “Percent Effect” value is reported as 0.5444%. Take `CCCS(=O)(=O)N1C[C@H](N(C)Cc2ccco2)[C@@H]2OCCC[C@@H]21.O=C(O)C(F)(F)F`: the “Percent Effect” value is listed as -9.069%. Consider `CN1[C@H](Cn2cncn2)C[C@@H]2CN(C3CCOCC3)CC[C@@H]21.O=C(O)C(F)(F)F.O=C(O)C(F)(F)F`, for which the “Percent Effect” value is 8.742%.

In the case of `Cc1cc(N(Cc2cccnc2)C2CC2)n2nc(C(F)(F)F)nc2n1`, the “Percent Effect” value is on record as 19.73%. The result for `Fc1ccccc1CC1CCN(Cc2ccccn2)CC1` reads -1.082%; that for `CCC[C@@H]1CN(Cc2cc3c(cc2OC)OCO3)C[C@H]1C(=O)O`, 5.15%; that for `Cc1cc2c(cc1C)C(NC1CC1)CCCO2` (configuration not stated), -4.167%.

With `Cn1cnc2c(-c3cccnc3)nc(C3CCN(S(C)(=O)=O)CC3)cc21`, the “Percent Effect” value is recorded as -22.74%.

With `CCC(CO)N(Cc1ccncc1)Cc1c[nH]nc1-c1ccc(F)cc1` (configuration not stated), the “Percent Effect” value stood at -8.532%. In the case of `c1ccc(-c2nc(CNC3CCc4ncnn4C3)co2)cc1` (configuration not stated) it was 3.463%. `N#CCCCS(=O)(=O)NC1(c2cccc(Br)c2)CC1`: the “Percent Effect” value worked out at 115.6%. Consider `COCCN1CCN(Cc2ccc(Cl)cc2)[C@H]2CS(=O)(=O)C[C@H]21`, for which the “Percent Effect” value is recorded as 3.262%. In the case of `CC(c1cncs1)N(C)Cc1ccc(CCC(C)(C)O)cc1` (configuration not stated), the “Percent Effect” value is listed as -1.575%.

On to `Cc1nn2cccnc2c1C(=O)NCc1ccccc1OC1CCC1`, for which the “Percent Effect” value is reported as -16.31%. In the case of `c1ccc(-c2cccc(-c3ccn(CCN4CCCCC4)n3)c2)nc1` it was 2.819%.

`COC[C@]12COC[C@H]1CN(S(=O)(=O)c1cccnc1)C2`: the “Percent Effect” value is given as 6.326%. The result for `O=C(c1cc(F)ccc1F)C1CCN(C(=O)c2ccccn2)CC1` reads 7.01%; that for `O=C(c1ccccn1)N1CCC(c2nc(O)cc(-c3ccncc3)n2)C1` (configuration not stated), 109.3%. The result for `COCc1c(C(=O)NC2CCCC2)nnn1-c1ccc(C)cc1` reads -4.164%. As for `Cc1cnn(CC2CCCN2CC(=O)Nc2nncs2)c1` (configuration not stated), the “Percent Effect” value is 1.96%. Consider `CC(CS(C)(=O)=O)N(C(=O)CCc1ccsc1)C1CC1` (configuration not stated), for which the “Percent Effect” value is -7.747%.

As to `NC(=O)C1CCCN1c1cc(N2CCc3ccccc3C2)ncn1` (configuration not stated), the “Percent Effect” value came to -10.01%.

In the case of `Cc1nn(C)c(C)c1CCC(=O)N1CCCC1Cn1cccn1` (configuration not stated), the “Percent Effect” value is recorded as 11.22%.

With `CCOc1cc(C)nc(N2CCN(C(C)c3nc(C)no3)CC2)n1` (configuration not stated), the “Percent Effect” value is recorded as -8.841%. The result for `CC(=O)NC(C(=O)N(C)Cc1nnc2n1CCC2)C(C)C` (configuration not stated) reads 2.941%; that for `Cc1noc(CCCNC(=O)C2CSCN2C(=O)C(C)(C)C)n1` (configuration not stated), -2.864%.

As to `CCc1ccccc1OC1CN(C(=O)c2ccsc2)C1`, the “Percent Effect” value is -5.309%. In the case of `CCc1nc(CC(=O)NCC2(C(N)=O)CCOCC2)cs1` it was 13.26%. The result for `CCC1CN(C(=O)COc2ccc(C)nc2)CCO1` (configuration not stated) reads -3.761%; that for `Cc1cccc(N2CCC3(CCCN3Cc3cnn(C)c3C)CC2)n1`, 9.163%. Regarding `Fc1ccc(CC2CCN(Cc3cscn3)CC2)cc1`, the “Percent Effect” value stood at 6.196%. For the compound `COc1ccc(CN2CCN(C3CCc4ccccc4C3)CC2)cc1O` (configuration not stated), the “Percent Effect” value is on record as 105.5%. In the case of `COc1ccc2nnc(CCCC(=O)NCCC3=CCCCC3)n2n1` it was 8.382%; in that of `CCc1nccn1CCC(=O)N1CC(=O)N(c2ccccc2C)CC1C` (configuration not stated), -5.04%. Consider `Cc1cccc(C(C)CNC(=O)N2CCC3(C2)OCCO3)c1` (configuration not stated), for which the “Percent Effect” value was -6.289%. In the case of `O=C(c1ccsc1)N1CCc2c(COCc3ccncc3)cncc2C1` it was 6.158%; in that of `Cc1cn2c(n1)CCC(NC(=O)CCCn1cncn1)C2` (configuration not stated), 102.3%.

Consider `CCN(C(C)=O)c1nc(CN2CCCCC2Cn2cncn2)cs1` (configuration not stated), for which the “Percent Effect” value is listed as 113.4%. In the case of `CC(C)NC(=O)C1CN(Cc2cccs2)Cc2ccnn2C1` (configuration not stated) it was -1.449%; in that of `CCc1nnc2n1CCN(Cc1nc(-c3ccoc3)no1)C2`, -0.9507%.

On to `COc1ccc(OC)c(C2CCN(C(=O)[C@H]3CC[C@@H](O)CC3)C2)c1` (some centres not stated), for which the “Percent Effect” value is on record as 4.796%. The result for `CNC(=O)c1cnc(/C=C/c2cc(OC)cc(OC)c2)s1` reads 5.835%. In the case of `CCn1cc2c(n1)CN(C(=O)c1ccncc1)CC2COCC1CC1.O=C(O)C(F)(F)F` (configuration not stated) it was 20.52%; in that of `COc1ncccc1CN1CC[C@@]2(O)CCN(C(=O)C3CCC3)C[C@H]2C1`, 6.817%; in that of `CN1CCC(C(=O)N2CCC(c3ccc4c(N)n[nH]c4n3)CC2)CC1`, 104%. The result for `CN(C(=O)CN1CCCC1Cc1ccccc1)c1ccccc1` (configuration not stated) reads 21.48%; that for `Cc1cc(C)n(C2CCCN(C(=O)CCNS(C)(=O)=O)C2)n1` (configuration not stated), 0.7954%; that for `C1CCc2nnc(CNc3nc(C4CC4)nc4c3CCNCC4)n2CC1`, 99.26%. Turning to `Cc1ccc(C(=O)N2CCC[C@@H]2Cn2nnc3c(O)nc(C)nc32)cc1`, the “Percent Effect” value worked out at 116%.

With `CCS(=O)(=O)N1CCC(c2nnc(Cn3cccn3)n2C2CC2)CC1`, the “Percent Effect” value is -1.644%.

In the case of `O=S1(=O)NCC2(CCN(Cc3ccncc3)CC2)Oc2ncccc21`, the “Percent Effect” value was found to be 130.7%. For the compound `Cc1oc(C(=O)O)cc1S(=O)(=O)Nc1cc(Br)ccc1Cl`, the “Percent Effect” value stood at 106.9%.

In the case of `CC(C)N1CCC(Nc2ccn(CCC#N)n2)C1=O` (configuration not stated), the “Percent Effect” value is 1.087%. The result for `CC(C)N(C)Cc1cnc2n1CCN(C(=O)Cc1ccsc1)C2.O=C(O)C(F)(F)F` reads 75.58%; that for `CC(C)=CCCC(C)CN1CCC(n2cc(C(C)(C)O)nn2)CC1` (configuration not stated), -10.5%. On to `O=C(O)C(F)(F)F.O=C(c1cccc(O)c1)N1CCC2(CCN2c2ncccn2)C1` (configuration not stated), for which the “Percent Effect” value came to 103.8%. In the case of `CCc1nc(C2CCCN2C(=O)Cc2cccs2)no1` (configuration not stated), the “Percent Effect” value came out at 95.79%. Consider `O=C(c1ccco1)N1CCC(n2nc(-c3ccco3)ccc2=O)CC1`, for which the “Percent Effect” value is 74.86%. The result for `CN(CCNC(=O)N1CCCC1)C(=O)OC(C)(C)C` reads -14.2%. Turning to `O=c1[nH]c(=O)n(CC(O)c2ccccc2Cl)cc1Cl` (configuration not stated), the “Percent Effect” value came out at -2.887%.

As to `CCC(NC(=O)C1CCN(S(=O)(=O)N(C)C)CC1)c1ccc(C)c(C)c1` (configuration not stated), the “Percent Effect” value is given as -8.706%. `CC(=O)c1c(F)cccc1N1CCC(C(N)=O)CC1`: the “Percent Effect” value is 16.85%.

As to `Cc1cc(C)cc(N2CCN(C(=O)C3CN(C)C(=O)N3)CC2=O)c1` (configuration not stated), the “Percent Effect” value came to 83.41%. With `CC(=O)N(C)CCc1nc(-c2cc(C(N)=O)co2)cs1`, the “Percent Effect” value worked out at -0.5467%. In the case of `CC(=O)NCc1ccc(-n2ccnc2C)nc1` it was 28.24%; in that of `Cc1ccc(Oc2cc(CN)ccn2)cc1C.Cl`, 95.86%; in that of `CC(C)CN(Cc1ccsc1)C(=O)CCCn1cncn1`, 5.825%. The result for `CCCOC(C)C(=O)NCc1cc2n(n1)CCCN(C1CCCCC1)C2` (configuration not stated) reads 111%; that for `Cc1noc(C)c1-c1n[nH]c2c1CN(S(=O)(=O)c1ccsc1)CC2`, 10.76%; that for `N#CC1COCCN1C(=O)c1ccc2[nH]ccc2c1` (configuration not stated), 142.7%. With `O=C(c1cn(-c2ccccc2)nn1)N1CCCC(n2cccn2)C1` (configuration not stated), the “Percent Effect” value came to 123.4%.

In the case of `O=S(=O)(NCCn1cc(C2CCOC2)nn1)c1ccc(Cl)cc1` (configuration not stated), the “Percent Effect” value worked out at 2.449%. On to `CC[C@@H]1N(Cc2ccc(F)cc2)CCC[C@]12CCC(=O)N2C.O=C(O)C(F)(F)F`, for which the “Percent Effect” value is reported as 88.6%. In the case of `Cc1nn(CC(=O)N2CCCC2Cn2cccn2)c(C)c1Cl` (configuration not stated) it was -2.085%. The result for `CCCNC(=O)C(C)N1CCC(C(=O)Nc2cnn(CC)c2)CC1` (configuration not stated) reads 103.7%; that for `CCCN1CCN(Cc2cn(CCC(N)=O)c3ccccc23)CC1`, 5.612%; that for `CCN1CCN(c2ccc(C(=O)NC(C)c3ccncc3)cc2)CC1` (configuration not stated), -3.258%. The result for `CC(C)Nc1nc(N2CCCC2)nc2c1CN(c1ncc(F)cn1)CC2` reads 118.9%; that for `CCc1nc(C)c([C@H]2CN(C)C[C@@H]2C(=O)Nc2ccc3[nH]ncc3c2)[nH]1`, 2.29%.

For `CC(C)(C)C(=O)N1CCC(COCc2ccccc2)C1` (configuration not stated), the “Percent Effect” value stood at 14.31%. Turning to `O=C(c1cnccn1)N1CCC2(CC1)C(=O)NCC2c1ccccc1` (configuration not stated), the “Percent Effect” value is given as -11.37%.

Regarding `CNC(=O)C1Cn2ccnc2C2(CCN(c3ccc(C)nn3)CC2)O1` (configuration not stated), the “Percent Effect” value is given as 1.376%.

Consider `Cn1ccc(C(=O)N2CCC(Cc3cccc4cccnc34)C2)n1` (configuration not stated), for which the “Percent Effect” value is reported as -6.832%. In the case of `Cc1cc(CN2CCCC2Cn2cncn2)no1` (configuration not stated) it was 1.75%; in that of `Cc1c[nH]c(CN2CC[C@@]3(O)CCN(C(=O)C4CCCC4)C[C@H]3C2)n1`, 6.79%. Turning to `CN(CC(=O)N1CCCC1)Cc1nc2c(cnn2C)c(=O)[nH]1`, the “Percent Effect” value is on record as 28.73%. For `CC(NC(=O)c1cccc[n+]1[O-])c1ccc2c(c1)CCC(=O)N2` (configuration not stated), the “Percent Effect” value was -1.39%.

`O=C(NCC1CC1)C1CCCN(c2cccc(C(F)(F)F)n2)C1` (configuration not stated): the “Percent Effect” value came to -14.15%.

As for `CCCc1nc(C)c(C(=O)NCCN2CCCCC2)s1`, the “Percent Effect” value came to 125.3%. In the case of `CNc1cc(C2CCCN2Cc2ccccc2OCC(=O)O)ccn1` (configuration not stated) it was -5.445%. In the case of `Cc1ccc(OCC(=O)NCC(F)(F)F)nc1` it was -4.389%; in that of `COCCNc1nnc(-c2cnc(C)cn2)s1`, 149.1%; in that of `COc1ccnc(N(C)Cc2ccccc2O)n1`, -0.8473%.
